Measurements published in PubChem BioAssay (NCI).
Compounds without any hit were thinned out: in the full panel of roughly 79,000, 15% have a hit. Rule as the data show it: active = growth inhibition above about 70%; inactive = the rest.

Legend:
[1] = NCI Yeast Anticancer Drug Screen. Data for the rad50 strain (AID 155);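 also: 0% = growth of vehicle-only cultures of the same strain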; settings: S. cerevisiae rad50 strain growth inhibition; at 50.0 µM; active compounds read high
Method in brief: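 DNA repair mutant yeast, compound exposure, growth read-out; inhibition is taken relative to vehicle.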

[2] = NCI Yeast Anticancer Drug Screen. Data for the mec2-1 strain (AID 157); settings: S. cerevisiae mec2-1 strain, at 50.0 µM, active compounds read high
Method in brief: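 Using mec2-1 yeast: add compound, measure growth, express inhibition versus vehicle-treated cultures.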

[3] = NCI Yeast Anticancer Drug Screen. Data for the sgs1 mgt1 strain (AID 161);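 also: 0% = growth of cultures given vehicle only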; settings: S. cerevisiae sgs1 mgt1 strain, at 50.0 µM, active compounds read high
Method in brief: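 Compounds are added to genetically altered yeast, and growth is compared with cultures given vehicle alone to give percent inhibition.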

[4] = NCI Yeast Anticancer Drug Screen. Data for the cln2 rad14 strain (AID 165);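 also: 0% = growth equal to vehicle treated cultures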; settings: S. cerevisiae cln2 rad14 strain, at 50.0 µM, active compounds read high
Method in brief: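 Yeast strain cln2 rad14, bearing defects in cell cycle control and DNA repair, serves as the test system; values reflect growth inhibition compared with vehicle.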

[5] = NCI Yeast Anticancer Drug Screen. Data for the bub3 strain (AID 167); settings: S. cerevisiae bub3 mutant strain, at 50.0 µM, active compounds read high
Method in brief: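 In this screen, a yeast mutant lacking normal mitotic checkpoint function is challenged with compound. Relative growth versus vehicle gives the inhibition value.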

[6] = NCI Yeast Anticancer Drug Screen. Data for the mlh1 rad18 strain (AID 175); settings: S. cerevisiae mlh1 rad18 strain growth inhibition; at 50.0 µM; active compounds read high
Method in brief: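 Steps: expose repair-defective yeast to compound; measure growth; express inhibition against vehicle-treated controls.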

Measured: growth inhibition

Cc1cccc(Cl)c1O
inactive: [1] 29.8% | [2] -7.1% | [3] 23.6% | [4] -23.8% | [5] -7.75% | [6] 18.2%

Nc1ncnc(N2CCOCC2)n1
inactive: [1] -28.8% | [2] -41.3% | [3] -8.15% | [4] 0.95% | [5] -14.9% | [6] -8.3%

O=S(=O)(c1ccc(Br)cc1)S(=O)(=O)c1ccc(Br)cc1
inactive: [1] -22.6% | [2] 0.7% | [3] -23.1% | [4] -13.9% | [5] 23.2% | [6] -16.1%

CC1=C(CO)C(=O)O[C@@H]([C@@H](C)[C@H]2CC[C@H]3[C@@H]4C[C@@H](O)[C@@]5(O)CC=CC(=O)[C@]5(C)[C@H]4CC[C@]23C)C1
inactive: [1] -6.5% | [2] -7.15% | [3] -17.7% | [4] -9.55% | [5] -36.2% | [6] -77.1%

CCN(CC)CN(CC)CC
inactive: [1] 13.7% | [2] -9.2% | [3] 7.6% | [4] 21.4% | [5] 10.9% | [6] 9.25%

CN(C)CCOC(=O)C(C)(C)Sc1ccc(Cl)cc1
inactive: [1] 11.1% | [2] 23.3% | [3] 26.4% | [4] -5.35% | [5] 0.4% | [6] 25.5%

O=C1NC2NC(=O)NC2N1 (configuration not stated)
inactive: [1] 6.6% | [2] -27.1% | [3] -3% | [4] -9.6% | [5] -2.05% | [6] 10.2%

Cn1ncc2c(NCCc3ccccc3)nc(Cl)nc21
inactive: [1] 19.8% | [2] -18.3% | [3] 5.15% | [4] 11.2% | [5] 8.1% | [6] 30.2%

OC1CC=CC1
inactive: [1] 2.45% | [2] -3.5% | [3] -4.6% | [4] 0.35% | [5] 8.25% | [6] -12.8%

CC1SC2=NC3=C(c4ccccc4C3=O)C(c3ccc(F)cc3)N2C1=O (configuration not stated)
inactive: [1] 34.4% | [2] 24.2% | [3] 35.8% | [4] 32% | [5] 47.1% | [6] 22.8%

CCOC(=O)C(C(=O)OCC)C(=O)c1cc(OC)c(OC)c(OC)c1
inactive: [1] 4.55% | [2] 10.6% | [3] -1.35% | [4] 7.35% | [5] 2.55% | [6] 6.5%

ClCc1nnc(-c2ccccc2)o1
inactive: [1] 14.8% | [2] -2.9% | [3] -16.2% | [4] -43% | [5] -16.2% | [6] -4.75%

CCSc1nnc2c(-c3ccccc3)n[nH]c2n1
inactive: [1] -0.75% | [2] -0.05% | [3] -21.8% | [4] -25.9% | [5] -27.6% | [6] -12.1%

c1cn(C23C4C5C6C4C2C6C53)cn1 (configuration not stated)
inactive: [1] 2.65% | [2] -11.2% | [3] 2.5% | [4] 18.1% | [5] -6% | [6] 15.9%

CCOC(=O)CNC(=O)CNC(=O)CNS(=O)(=O)c1ccc(C)cc1
inactive: [1] -22.1% | [2] 15.2% | [3] 3.1% | [4] -28.5% | [5] 10.9% | [6] -45.8%

CCOC(=O)N1c2ccccc2SC1C#N (configuration not stated)
inactive: [1] 63.1% | [2] 40.1% | [3] 37.4% | [4] 1.85% | [5] 25.1% | [6] 27.4%

CC(=O)c1cccc(NC(=O)Nc2cccc3ccccc23)c1
inactive: [1] 0.45% | [2] 5.7% | [3] 14.9% | [4] 2.75% | [5] 15.7% | [6] 2.7%

CN1CCC(O)(c2ncc(Br)c3ccccc23)CC1
inactive: [1] 17.1% | [2] -7.8% | [3] 24.9% | [4] 10.8% | [5] 11.2% | [6] 39.6%

Cn1cnc(N)c1S(N)(=O)=O
inactive: [1] -11.8% | [2] 2.45% | [3] 9.7% | [4] -6% | [5] -6.3% | [6] 26.1%

O=C1CCCCC1CN1CCOCC1 (configuration not stated)
inactive: [1] -37.5% | [2] -24.2% | [3] -5.3% | [4] -6.45% | [5] -22.1% | [6] -16.4%

O=C1NCCCCCC1S(=O)c1ccccc1 (configuration not stated)
inactive: [1] -7.8% | [2] -10.2% | [3] -8.5% | [4] 28.6% | [5] -11.8% | [6] -11.8%

CCc1cccc(C(C)C)c1NC(=O)C(=O)C(Cc1nc2ccccc2[nH]c1=O)C(=O)OC (configuration not stated)
inactive: [1] 37.8% | [2] 8.6% | [3] 3.85% | [4] -57.9% | [5] 2.4% | [6] 15.4%

CCOC(=O)c1[nH]n(-c2ccccc2)c(=O)c1/C=N/C(=S)NCCc1ccc(OC)c(OC)c1
inactive: [1] 2.05% | [2] -0.6% | [3] 5.4% | [4] -10.8% | [5] -21% | [6] 13.2%

COc1ccc(S(=O)(=O)N/N=C/c2cccc([N+](=O)[O-])c2O)cc1
inactive: [1] 9.3% | [2] -3.7% | [3] 19.7% | [4] 2% | [5] 12% | [6] 32.6%

Nc1nc(NC(=O)C2=NS(=O)(=O)c3cc(S(N)(=O)=O)c(Cl)cc3N2)n[nH]1
inactive: [1] -8.9% | [2] -26.2% | [3] -3.85% | [4] 9.7% | [5] 0.7% | [6] -2.3%

ClC(=Nc1cccc(Cl)c1)C(Cl)=Nc1cccc(Cl)c1
inactive: [1] -6.5% | [2] -1.7% | [3] -2.05% | [4] 12.6% | [5] 6.45% | [6] 1.15%

CC1C2CC(C(C3C(=O)C4CC3C(C)(C)C4C)C2=O)C1(C)C (configuration not stated)
inactive: [1] -13.1% | [2] -26.1% | [3] -43.2% | [4] -1% | [5] -27.4% | [6] -32.1%

COc1cc2c(cc1OC)-c1cc3ccc(OC)c(OC)c3c[n+]1CC2
inactive: [1] -8.55% | [2] -21.8% | [3] 23.6% | [4] -14.1% | [5] -9.45% | [6] -4.35%

COc1cccc(/C=C2\S/C(=N/Nc3nc(C)c(C)s3)NC2=O)c1O
inactive: [1] 7.7% | [2] 16.3% | [3] 20.8% | [4] 18% | [5] -8.65% | [6] 2.2%

CC(=O)c1ccccc1NCC(=O)Nn1cnc2ccc(S(=O)(=O)Nc3ccccc3C(C)=O)cc2c1=O
inactive: [1] 7.25% | [2] -21.3% | [3] 12.9% | [4] 18.6% | [5] 11.5% | [6] 7.6%

Clc1cccc(-c2nnc(-c3nn(-c4ccccc4)c4nc5ccccc5nc34)o2)c1
inactive: [1] -16.4% | [2] -31.3% | [3] -47.2% | [4] 6.1% | [5] -17.1% | [6] -10.8%

NC(CC(=O)OCc1ccccc1)C(=O)OCc1ccccc1 (configuration not stated)
inactive: [1] 9.1% | [2] 9.3% | [3] 16.1% | [4] -5.9% | [5] 3.55% | [6] 4.15%

CCOC(CN(C(C)C)C(C)C)OCC
inactive: [1] -16.4% | [2] -16.8% | [3] 8% | [4] 13.8% | [5] -16.6% | [6] 14.9%

CC12CCC/C(=N\NC(N)=S)C1C(=O)NC(=O)C2 (configuration not stated)
inactive: [1] -6.8% | [2] 2.65% | [3] -2.6% | [4] 33% | [5] 12.4% | [6] 7.15%

O=C(/C=C/c1ccc(O)cc1)c1ccc(O)cc1
inactive: [1] -30% | [2] -13.7% | [3] -37.8% | [4] 0.15% | [5] -2.9% | [6] -20.6%

COc1cc(C2c3cc4c(cc3OC(NCCc3ccccc3)C2C)OCO4)cc(OC)c1OC (configuration not stated)
inactive: [1] -15.8% | [2] -41.4% | [3] -0.3% | [4] -25.4% | [5] 0.6% | [6] 11.4%

Cc1ccc(S(=O)(=O)N2CN(S(=O)(=O)c3ccc(C)cc3)CN(S(=O)(=O)c3ccc(C)cc3)C2)cc1
inactive: [1] -29.4% | [2] -32.2% | [3] -22.8% | [4] -6.9% | [5] -40.3% | [6] -24.8%
